{
  "source": "PubChem BioAssay (NCATS)",
  "note": "Results filed as inconclusive are left out. Activity calls are given as the source filed them. Calls come from the whole dose curve; as a rule, active = well fitted inhibition curve with a large enough effect in the repeat runs; inconclusive = weak or mixed curves; inactive = no such curve, though single readings can be large or run the other way. Potency is the fitted concentration of half-maximal effect.",
  "data": [
    {"biological_target": "Cytochrome P450 2C9 (Homo sapiens) (UniProt P11712)", "sequence (P11712 whole entry, looked up)": "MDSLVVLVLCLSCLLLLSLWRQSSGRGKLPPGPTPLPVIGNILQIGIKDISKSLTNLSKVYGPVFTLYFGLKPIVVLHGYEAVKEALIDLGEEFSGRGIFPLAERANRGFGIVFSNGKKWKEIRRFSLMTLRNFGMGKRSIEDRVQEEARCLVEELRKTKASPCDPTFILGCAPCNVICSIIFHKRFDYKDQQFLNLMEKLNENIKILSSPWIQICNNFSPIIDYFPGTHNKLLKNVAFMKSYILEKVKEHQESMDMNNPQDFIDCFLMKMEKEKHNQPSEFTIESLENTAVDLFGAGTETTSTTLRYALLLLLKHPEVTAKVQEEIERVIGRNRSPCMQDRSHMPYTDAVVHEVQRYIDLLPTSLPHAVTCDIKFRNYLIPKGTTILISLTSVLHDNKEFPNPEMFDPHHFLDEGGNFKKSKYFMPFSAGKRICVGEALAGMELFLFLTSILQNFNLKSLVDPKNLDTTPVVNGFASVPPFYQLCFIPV", "assay": "Cytochrome P450 family 2 subfamily C member 9 (CYP2C9) small molecule antagonists: luciferase biochemical (cell-free) qHTS assay (AID 1645842); note: nearly all actives have a fitted effect of over 55% in size", "conditions": "P450-Glo CYP2C9 enzyme assay, luciferin luminescence; series mostly up to 57.4 µM", "protocol": "National Center for Advancing Translational Sciences [NCATS] Assay Overview: Cytochrome P450 (CYP) enzymes are membrane-bound hemeproteins that play a key role in metabolism of drugs and xenobiotics. Assaying the effect of chemicals on CYP isozymes is useful to minimize the adverse drug reactions and toxicities in drug development process. Chemical compounds were tested for their effect on CYP enzyme activities by using P450-Glo (TM) screening systems (Promega Corporation, Madison, WI). These systems provide a luminescent method containing proluciferin substrates and are converted to luciferin products by CYP isozymes. The luciferin products formed are detected with a luciferin detection reagent, and the amount of light produced is proportional to CYP activity. P450-Glo (TM) CYP2C9 screening system (Catalog. No. V9790) was used to detect the compounds that interfere in CYP2C9 activity.\nAssay Protocol Summary: Two ul of enzyme-substrate mix supplemented with 0.4% Bovine Serum Albumin was dispensed into medium binding white/solid 1536-well plates (Greiner Bio-One North America Inc., Monroe, NC) using a Flying Reagent Dispenser (FRD, Aurora Discovery, San Diego, CA). […] The assay plates were incubated at room temperature for 10 min. Then 2 ul of NADPH regeneration solution was added to each well of the assay plates using an FRD and incubated at 37C for 1 h. The reaction was stopped by adding 4 ul of detection reagent using an FRD and after 20 min incubation at room temperature, the luminescence signal was measured using a ViewLux plate reader (Perkin Elmer, Shelton, CT). Data were expressed as relative luminescence units.", "values": [
      {"smiles": "CC(C)S(=O)(=O)NC[C@H](C)c1ccc(-c2ccc(CCNS(C)(=O)=O)cc2)cc1", "Potency": "10.7 µM (active)"},
      {"smiles": "COc1ccc2cc(-c3cc(-c4cc(Cl)cc(Cl)c4)nn3C(C)c3ccc(C(=O)NCCC(=O)O)cc3)ccc2c1", "note": "(stereo not given)", "Potency": "10.7 µM (active)"},
      {"smiles": "COc1nc2ccc(Br)cc2cc1[C@@H](c1ccccc1)[C@@](O)(CCN(C)C)c1cccc2ccccc12", "Potency": "3.79 µM (active)"},
      {"smiles": "COc1cc2c(cc1OCCCN1CCCC1)N=C(N)C21CCC1", "Potency": "inactive"},
      {"smiles": "O=C(c1ccc(OC(F)F)c(C#Cc2ccccn2)c1)N1Cc2cccnc2C1", "Potency": "inactive"},
      {"smiles": "CCOc1cc(C(C)(C)C)ccc1C1=N[C@@](C)(c2ccc(Cl)cc2)[C@@](C)(c2ccc(Cl)cc2)N1C(=O)N1CCN(CC(=O)N2CCOCC2)CC1", "Potency": "21.3 µM (active)"},
      {"smiles": "O=C(Nc1ccccc1)N1CCN(c2nc(-c3ccccc3)ns2)CC1", "Potency": "5.35 µM (active)"},
      {"smiles": "Cn1ncc(Cl)c1-c1cc(C(=O)N[C@H](CN)Cc2cccc(F)c2)sc1Cl", "Potency": "9.52 µM (active)"},
      {"smiles": "Cc1ccc(NC(=O)N2CCN(c3nc(N)nc4sc(-c5cccnc5)nc34)CC2)cc1", "Potency": "3.01 µM (active)"},
      {"smiles": "CCN1CCN(Cc2ccc(C(=O)Nc3ccc(C)c(Oc4ccc5c(c4)CC(=O)N5)c3)cc2C(F)(F)F)CC1", "Potency": "23.9 µM (active)"},
      {"smiles": "COc1cc(-c2nc(N[C@H](CO)Cc3ccccc3)ccc2C(=O)NCCOc2ccccc2)cc(OC)c1OC", "Potency": "1.51 µM (active)"},
      {"smiles": "CNS(=O)(=O)c1ccccc1Nc1nc(Nc2ccc(N3CCN(C)CC3)cc2OC)ncc1Br", "Potency": "inactive"},
      {"smiles": "Cc1[nH]cnc1C[C@H]1CCc2c(C)c3ccccc3n2C1=O", "Potency": "0.19 µM (active)"},
      {"smiles": "Nc1c(CC(=O)O)cccc1C(=O)c1ccccc1", "Potency": "inactive"},
      {"smiles": "C=CC(=O)N1CCN(C(=O)CNc2cc(-c3ccccc3Cl)c(Cl)cc2OC)CC1", "Potency": "3.01 µM (active)"},
      {"smiles": "COc1cc(CCc2cc(NC(=O)c3ccc(N4CC(C)NC(C)C4)cc3)n[nH]2)cc(OC)c1", "note": "(stereo not given)", "Potency": "inactive"},
      {"smiles": "CC(C)c1cc(-c2ccc(F)c3ccccc23)nc(N)n1", "Potency": "4.25 µM (active)"},
      {"smiles": "CN(C)CCOc1cc(NS(=O)(=O)c2c(Cl)cc(C(F)(F)F)cc2Cl)ccc1Cl", "Potency": "8.49 µM (active)"},
      {"smiles": "Cc1nc2cc(C(=O)NCc3ccccn3)nn2c(C)c1Cc1cccc(Cl)c1", "Potency": "1.2 µM (active)"},
      {"smiles": "C=CS(=O)(=O)O", "Potency": "inactive"},
      {"smiles": "CCN(CCNC(=O)Nc1ccccc1Br)c1cccc(C)c1", "Potency": "3.79 µM (active)"},
      {"smiles": "Cn1c(=O)c2c(ncn2Cc2ccc(C(C)(C)C)cc2)n(C)c1=O", "Potency": "23.9 µM (active)"},
      {"smiles": "Fc1ccc(N2CCN(CCC3OCCc4ccccc43)CC2)cc1", "note": "(stereo not given)", "Potency": "inactive"},
      {"smiles": "O=S(=O)(NCc1cccc2ccccc12)c1cc(Cl)c(Oc2cccc(N3CCNCC3)c2)s1", "Potency": "1.69 µM (active)"},
      {"smiles": "C[C@H]1[C@H](/C=C/c2ccc(-c3ccccc3C#N)cn2)[C@@H]2[C@@H](C)OC(=O)[C@@H]2C[C@@H]1C", "Potency": "inactive"},
      {"smiles": "Cc1cn2cc(C(=O)N(C)CCO)cc(NC3CCOc4cccc(C)c43)c2n1", "note": "(stereo not given)", "Potency": "19 µM (active)"},
      {"smiles": "COc1ccccc1N1CCN(CC(C(=O)NC(C)(C)C)c2ccccc2)CC1", "note": "(stereo not given)", "Potency": "12 µM (active)"},
      {"smiles": "N#Cc1cc(CN2CCC(Nc3ncnc4sc(Cl)cc34)CC2)ccc1F", "Potency": "inactive"},
      {"smiles": "Cn1cc(-c2ccc3c(c2)CCN3C(=O)Cc2cccc(C(F)(F)F)c2)c2c(N)ncnc21", "Potency": "12 µM (active)"},
      {"smiles": "Cc1nc(Nc2cnn(C3CCNCC3)c2)nc2c1N(C)C(=O)c1cc3ccccc3cc1N2C", "Potency": "1.07 µM (active)"},
      {"smiles": "COC(C)(C)CCn1nc(Nc2c(C)cccc2C)c2cnc(Nc3ccc(OCCN4CCCC4)c(F)c3)nc21", "Potency": "6.01 µM (active)"},
      {"smiles": "O=C(NCCCn1ccnc1)c1cc(-c2ccco2)on1", "Potency": "9.52 µM (active)"},
      {"smiles": "CCN1C(C)(C)CC(Oc2ccc(C(=O)Nc3ccc(NC(=O)Nc4cc(C(C)(C)C)on4)cc3)nc2)CC1(C)C", "Potency": "inactive"},
      {"smiles": "O=C(NS(=O)(=O)c1ccc(Br)s1)c1ccc(Cl)cc1Cl", "Potency": "2.68 µM (active)"},
      {"smiles": "CN(c1ccc(NC(=O)Nc2ccccc2)cc1)S(=O)(=O)c1cnn(-c2ccc(F)cc2)c1", "Potency": "0.425 µM (active)"},
      {"smiles": "CN[C@H]1CC[C@@H](c2ccc(Cl)c(Cl)c2)c2ccccc21", "Potency": "15.5 µM (active)"},
      {"smiles": "CNc1cccc(CCOc2ccc3c(c2)CN(CC(F)(F)F)C(=O)[C@H](CC(=O)O)C3)n1", "Potency": "inactive"},
      {"smiles": "COC(=O)c1cc(Br)cnc1N1CCC(NC2CCCCC2)C(O)C1", "note": "(stereo not given)", "Potency": "inactive"},
      {"smiles": "CCCC(CCC)C(N)=O", "Potency": "inactive"},
      {"smiles": "CCn1c(=O)n([C@H]2CCCN(c3nccc(-c4cc5ccccc5o4)n3)C2)c2ccccc21", "Potency": "1.69 µM (active)"}
    ]}
  ]
}
